Measured values taken from PubChem BioAssay (Tox21).
Results filed as inconclusive are left out. Unmarked numbers belong to inactive results. Activity calls are given as the source filed them. The call rests on the fitted dose curve; in most records, active means well fitted inhibition curve with a large enough effect in the repeat runs; inconclusive means weak or mixed curves, or effect the other way; inactive means no such curve, though single readings can be large or run the other way.

molecular target: Nuclear receptor ROR-gamma (Homo sapiens) (UniProt P51449); test: qHTS assay to identify small molecule antagonists of the retinoid-related orphan receptor gamma (ROR-gamma) signaling pathway (AID 1159521; further: nearly all actives have a fitted effect of over 50% in size; on activity change, negative = inhibition: top concentration of the series differs between compounds); details: Tet-on RORgamma CHO cells, RORE-luciferase, 16 h; series mostly up to 92.4 µM; activity change, negative = inhibition: at the top concentration
In short: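 Tet-on RORγ CHO cells carrying a ROR response element–luciferase reporter were pretreated with compounds for 2 h, then induced with 1 uM (final) doxycycline hyclate for 16 h at 37 C. Antagonism was read as decreased ONE-Glo luminescence.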
On the % scale 0 is the no-effect control and ±100 the full control effect; potency means the concentration at half of the fitted maximal effect.

| SMILES | activity change, negative = inhibition | Potency |
| --- | --- | --- |
| O=C(OC(=O)c1ccccc1)c1ccccc1 | 0.875% |  |
| O=c1c(O)c(-c2ccc(O)cc2)oc2cc(O)cc(O)c12 |  | inactive |
| CS(=O)(=O)c1ccc(-c2cn3ccccc3n2)cc1 | 116% [at 42.5 µM] |  |
| CCCCCCCC/C=C\CCCCCCCCCCCC(=O)O | 23.7% |  |
| c1ccc2c(c1)CCc1ccccc1N2 |  | inactive |
| CC(C)c1nc(CN(C)C(=O)N[C@H](C(=O)N[C@@H](Cc2ccccc2)C[C@H](O)[C@H](Cc2ccccc2)NC(=O)OCc2cncs2)C(C)C)cs1 | -5.72% [at 42.5 µM] |  |
| C(=C\c1ccccc1)/c1ccccc1 | 32.5% |  |
| C=C/C(C)=C/C/C=C(\C)CCC=C(C)C | 0.564% |  |
| CCOC(=O)c1ccc(O)c(O)c1 | -1.26% [at 42.5 µM] |  |
| CC1=C(Br)C(=O)C(Br)=C/C1=C(/c1ccccc1S(=O)(=O)O)c1cc(Br)c(O)c(Br)c1C |  | 18.6 µM (active) |
| CC(C)=CCC/C(C)=C/CC/C(C)=C/CCC(=O)OC/C=C(\C)CCC=C(C)C | 0% [at 42.5 µM] |  |
| Cc1cc(C)cc(N)c1 | -5.99% |  |
| C[C@@H]1CC(=O)NN=C1c1ccc(NN=C(C#N)C#N)cc1 |  | 4.22 µM (active) |
| C=Cc1ccc(S(=O)(=O)O)cc1 | -23.8% |  |
| CC(C)=CCC/C(C)=C/CC/C(C)=C/C(=O)OCC(=O)[C@@]1(O)CC[C@H]2[C@@H]3CCC4=CC(=O)C=C[C@]4(C)[C@H]3[C@@H](O)C[C@@]21C |  | 6.68 µM (active) |
| C[C@@H](CN(C)C)CN1c2ccccc2Sc2ccccc21 |  | 26.6 µM (active) |
| CC(CCC(=O)O)C(=O)O (centres undefined) | 27.2% |  |
| CC/C=C1/OC(=O)c2ccccc21 | -0.205% |  |
| CCC(C)COC(C)=O (centres undefined) | 23.2% |  |
